These results are taken from PubChem BioAssay AID588358 (NMMLSC, 2011).

The campaign covered roughly 310,000 compounds. About 1,500 (0.48%) were called active. Shown is part of a subset that was picked to be rich in actives. Values without a mark were called inactive.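 Rule for the calls: active = binding more than 3 SD below its plate's average and above zero; inconclusive = below that plate limit but binding exactly zero; inactive = the rest.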

The target in this assay is Desmoglein-3 (Homo sapiens) (UniProt P32926). In words: inhibitors of pemphigus antibody binding to DSG3, primary screen, biochemical, bead-based, flow cytometry, scFv-GFP (AID 588358).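 Note: hits lower antibody fragment binding to DSG3.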 The settings on record: DSG3-coupled beads, scFv-anti-DSG3-GFP binding, at 10 µM, hits give low values. A general note: In flow cytometry, cells or beads pass a laser one at a time.
Chain of Desmoglein-3 (Homo sapiens) (P32926 whole entry, looked up, the tested form may be a part): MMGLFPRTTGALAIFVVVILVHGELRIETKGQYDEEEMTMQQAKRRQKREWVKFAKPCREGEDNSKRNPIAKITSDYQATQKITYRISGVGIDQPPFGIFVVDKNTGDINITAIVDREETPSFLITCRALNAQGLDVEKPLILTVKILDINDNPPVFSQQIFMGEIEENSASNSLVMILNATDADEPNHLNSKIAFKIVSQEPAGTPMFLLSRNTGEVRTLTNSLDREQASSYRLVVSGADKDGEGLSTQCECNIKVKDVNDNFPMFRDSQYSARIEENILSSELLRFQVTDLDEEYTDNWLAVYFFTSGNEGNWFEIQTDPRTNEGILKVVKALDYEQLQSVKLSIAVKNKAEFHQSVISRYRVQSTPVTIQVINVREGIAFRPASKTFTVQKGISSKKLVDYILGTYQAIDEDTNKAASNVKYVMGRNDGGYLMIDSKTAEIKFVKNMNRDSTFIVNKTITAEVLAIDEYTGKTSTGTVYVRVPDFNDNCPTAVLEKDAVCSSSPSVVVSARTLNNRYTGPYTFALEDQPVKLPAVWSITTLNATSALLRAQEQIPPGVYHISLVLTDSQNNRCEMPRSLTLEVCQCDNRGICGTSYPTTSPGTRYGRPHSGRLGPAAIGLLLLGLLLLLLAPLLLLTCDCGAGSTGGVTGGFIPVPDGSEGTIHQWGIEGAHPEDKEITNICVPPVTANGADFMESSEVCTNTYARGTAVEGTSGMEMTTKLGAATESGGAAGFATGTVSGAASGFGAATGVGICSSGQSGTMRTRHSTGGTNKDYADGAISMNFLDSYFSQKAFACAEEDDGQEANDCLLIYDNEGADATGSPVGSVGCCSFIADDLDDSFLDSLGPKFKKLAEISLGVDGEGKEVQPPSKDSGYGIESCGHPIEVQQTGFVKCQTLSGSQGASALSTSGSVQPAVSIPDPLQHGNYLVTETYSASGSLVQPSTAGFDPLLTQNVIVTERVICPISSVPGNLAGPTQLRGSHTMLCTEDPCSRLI
Turning to `CC(C)c1ccc(NC(=O)C2CCCN(S(=O)(=O)c3cccnc3)C2)cc1` (configuration not stated), the binding (percent of control) was -3.9% (active).
Then `Cc1cccc(NC(=O)c2sc3nc(N4CCOCC4)c4c(c3c2N)CCCC4)c1`, with 94.3%.
For `COc1ccc(CN(Cc2ccc(OC)cc2)C(=O)c2cccs2)cc1` the value was 100%; for `COc1ccc(CN2C(=O)C(CC(=O)NC3CCCCC3)CC(C(=O)N3CCOCC3)=C2C)cc1` (configuration not stated), 102%.
Then `O=S(=O)(c1ccc(Cl)cc1)c1nc(-c2ccccc2F)oc1NCCN1CCOCC1`, with 103%; and `COCCCN1C(=O)C(CC(=O)NCc2cccs2)CC(C(=O)N2CCOCC2)=C1C` (configuration not stated), with 99.9%.
As for `Cc1ccc2nc(SCC(=O)NC3CCCC3)[nH]c2c1`, the binding (percent of control) is 81.4%.
For the molecule `CCOC(=O)CNc1nc(Cl)nc(Nc2ccccc2)n1`, the binding (percent of control) is 90.6%.
Consider `CCc1cccc(CC)c1NC(=S)NCc1ccc2[nH]c(C)cc2c1`, for which the binding (percent of control) was 78.1%.
Then `C[C@H](O)[C@@H]1C(=O)N2CCc3c([nH]c4ccccc34)[C@@H]2C[C@@H]1N(C)C(=O)Nc1ccc(F)cc1`, with 109%; and `COc1cccc(/C=N\Nc2nncc(-c3ccccc3)n2)c1`, with 90.1% (active).
As to `O=C(O)c1ccccc1CSc1nc2ccccc2s1`, the binding (percent of control) is 116%.
For `COc1ccc(NC(=O)CCCC(=O)c2ccccc2)cc1` the value was 72.9% (active); for `CC(CNS(=O)(=O)c1ccc(Br)cc1)CN(C)C` (configuration not stated), 102%.
Then `Cc1cc(Nc2ccc(C)c(C)c2)n2ncnc2n1`, with 95%; and `C=CCn1c2ccccc2c2nnc(SC(CC)C(=O)Nc3nc(C)c(C(=O)OCC)s3)nc21` (configuration not stated), with 93.3%; and `Cc1ccc(NC(=O)Cn2c(C)csc2=O)cc1`, with 92.9%.
For `COc1ccc(C(=O)CCC(=O)Nc2ccc(Cl)cc2)cc1` the value was 102%; for `O=C1Nc2ccc(Br)cc2/C1=N/N=C/C1=C(N2CCOCC2)C(=C\c2ccccc2)/CC1`, 38.1% (active); for `Cc1nc(-c2ccc(Cl)cc2)sc1C(=O)NN`, 110%.
Consider `COc1cccc(NC(=O)CN(C)C(=O)c2cc(Cl)nc3ccccc23)c1`, for which the binding (percent of control) was 80.8% (active).
With `C=CCn1nc(C(=O)OCC)cc1-c1sc(NC(=O)c2ccccc2)nc1C`, the binding (percent of control) was 102%.
For `Cc1ccc(NC(=O)c2sc3nc(N)c(C#N)cc3c2N)cc1` the value was 99.5%; for `COc1ccc(CCC(=O)N2CCN(S(=O)(=O)c3ccc(OC)cc3)CC2)cc1`, 96.6%.
Then `Cc1ccc(O/C=C2\OC(=O)c3ccccc32)cc1`, with 80.4% (active).
Then `CCOC(=O)c1cc2cc3ccccc3cc2oc1=O`, with 105%; and `COc1ccc(NC(=O)CN(C)C(=O)c2cc(-c3ccc(C)o3)nc3ccccc23)cc1`, with 96.9%; and `CCCCN1C(=O)C(CC(=O)NC(c2ccccc2)c2ccccc2)CC(C(=O)N2CCOCC2)=C1C` (configuration not stated), with 102%.
For `OCC1OC(n2cnc3c(N4CCCC4)ncnc32)C(O)C1O` (configuration not stated), the binding (percent of control) was 102%.
For `CC(=O)Nc1cccc(Nc2nc(-c3cccs3)nc3ccccc23)c1` the value was 64.6% (active); for `Nc1nc(SCC(=O)N2CCN(S(=O)(=O)c3ccc(Cl)cc3)CC2)n[nH]1`, 104%; for `C[C@H]1NS(=O)(=O)c2cc(Cl)ccc2O[C@@H]1c1ccccc1`, 98.4%.
Then `COCCn1c(SCC(=O)Nc2ccc(F)cc2F)nc2c(c1=O)SCC2`, with 103%; and `COc1ccc(-c2nc(CS(=O)CC(=O)NCc3ccccn3)c(C)o2)cc1` (configuration not stated), with 17.1% (active); and `Cc1ccc(-c2ccc(/C=N/NC(=O)CN3CCOCC3)o2)cc1[N+](=O)[O-]`, with 101%.
Turning to `COc1ccc(-c2cn3ccsc3n2)cc1`, the binding (percent of control) was 107%.
Consider `O=C(CC(=O)c1cccnc1)c1ccccc1`, for which the binding (percent of control) was 66.2% (active).
For `O=C(O)c1ccc(NN=CC2=C(N3CCOCC3)/C(=C/c3ccccc3)CC2)cc1` the value was 109%; for `CCOc1cc(N2CCOCC2)c(OCC)cc1NC(=O)C1=NN(c2cccc(C)c2)C(=O)CC1`, 102%.
For `COc1ccc2nc(-c3ccccn3)ccc2c1` the value was 101%; for `CCCCOC(=O)NCN1C(=O)C2C3C=CC(C3)C2C1=O` (configuration not stated), 110%.
For `C[C@H]1Cn2cnc(C(=O)N[C@@H](Cc3c[nH]c4ccccc34)C(=O)OC(C)(C)C)c2C(=O)N1` the value was 98.2%; for `CCCCCCn1c(=O)n2n(c1=O)C[C@]1(OC(=O)NCc3ccc(OC)c(OC)c3)CN(S(=O)(=O)c3ccc(C)cc3)C[C@]1(O)C2`, 108%; for `COc1cccc(NC(=O)[C@H](Cc2c[nH]c3ccccc23)NC(=O)[C@@H]2Cc3ccccc3CN2)c1`, 63.9% (active).
Take `CNS(=O)(=O)c1ccc(NC(=O)Nc2ccc3c(c2)OCO3)cc1`: the binding (percent of control) was 66.6% (active).
Then `O=c1ccc(-c2ccc(S(=O)(=O)Nc3ccccc3)o2)n[nH]1`, with 110%; and `O=[N+]([O-])c1ccc(C(S(=O)(=O)Cc2ccccc2)S(=O)(=O)Cc2ccccc2)cc1`, with 100%.
Then `CC1=C(C(=O)Nc2cccc(C(=O)NCC(C)c3ccccc3)c2)SCCO1` (configuration not stated), with 106%.
On to `CCN1CCCC1CNC(=O)c1ccc2c(c1)NC(=O)/C(=C\c1ccccc1F)S2` (configuration not stated), for which the binding (percent of control) is 94.9%.
Then `CC(C)(C)C(=O)OCc1nc(-c2ccc(O)c(O)c2)cs1`, with 103%; and `CCCCN(C(C)=O)c1ccc2c(c1)C1CC2CCN1Cc1ccccc1` (configuration not stated), with 101%.
Then `CCOc1ccc(NS(=O)(=O)c2ccc(C(=O)NCC3CCCO3)cc2)cc1` (configuration not stated), with 100%.
On to `COC(=O)Cn1c(=NC(=O)CSCC(=O)Nc2cc(C)on2)sc2ccccc21`, for which the binding (percent of control) was 82.3%.
For `C=CCOc1cccc(C2C(C(=O)c3ccc(C)o3)=C(O)C(=O)N2CCN2CCOCC2)c1` (configuration not stated) the value was 102%.
For `COc1cc(/C=N\NC(=O)c2nonc2N)c(OC)cc1Br` the value was 89.4%; for `Cc1ccc(C(=O)OCC(=O)NC2CCCCCCC2)cc1C`, 97%; for `COc1ccc(-c2noc(COc3ccc(Cl)c(C)c3)n2)cc1`, 66.6% (active).
Then `O=C(CSc1ccccn1)N1CCN(S(=O)(=O)c2ccc(Cl)cc2)CC1`, with 96.2%; and `NS(=O)(=O)c1ccc(NC(=O)COC(=O)CCc2c[nH]c3ccccc23)cc1`, with 96.4%; and `CCOc1cc(C2C(C(=O)c3ccco3)=C(O)C(=O)N2Cc2ccccc2)ccc1O` (configuration not stated), with 104%.
As to `CCOC(=O)C(=Cc1ccccc1)C(=O)c1ccccc1`, the binding (percent of control) was 106%.
Then `Cc1cccc(OCCNC(=O)CSc2ccc(C(F)(F)F)cc2[N+](=O)[O-])c1`, with 114%.
Regarding `CC(C)N=C1CCCC1C(=S)SSC(=S)C1CCCC1=NC(C)C` (configuration not stated), the binding (percent of control) is 102%.
For `CNC(=O)C1CN(C(=O)c2cccc(S(=O)(=O)N3CCc4ccccc43)c2)c2ccccc2O1` (configuration not stated) the value was 103%; for `CC(=O)c1c(C)n(-c2ccc(C)cc2)c2ccc(O)cc12`, 61.8% (active); for `COc1ccc(N(CC(=O)NCCSCc2cccc(Cl)c2)S(C)(=O)=O)cc1`, 104%.
Then `COc1ccc(S(=O)(=O)N2CCCC(C(=O)Nc3ccc(NC(=O)c4ccccn4)cc3)C2)cc1` (configuration not stated), with 101%; and `O=C(CC(CC(=O)c1ccccc1)c1ccco1)c1ccccc1`, with 99.4%; and `COc1cc(C(=O)N2CCOC23CCN(Cc2ccccc2)CC3)cc(OC)c1OC`, with 108%.
For `CC1(C)OC(=O)C2=C(CC(c3ccccc3)OC2CCc2ccccc2)O1` (configuration not stated) the value was 109%; for `COc1ccc(CCNC(=S)N2CCN(S(=O)(=O)c3ccc(F)cc3)CC2)cc1`, 63.3% (active).
`O=C(COC(=O)/C=C/c1ccc(Cl)cc1)NC1CCS(=O)(=O)C1` (configuration not stated): the binding (percent of control) was 107%.
As to `COCOCCn1cc(CN2CCS(=O)(=O)N(Cc3ccc(-c4ccc(OC)cc4)cc3)C(CC(C)C)C2=O)nn1` (configuration not stated), the binding (percent of control) was 103%.
For `C=CCNC(=O)c1cc(-c2ccccc2O)on1` the value was 79.7% (active); for `CCOC(=O)c1c(NC(=S)SC)sc(C(=O)N2CCc3ccccc3C2)c1C`, 100%.
Consider `C=CCN(CC=C)S(=O)(=O)c1ccc(C(=O)Nc2sc3c(c2C(N)=O)CCCCC3)cc1`, for which the binding (percent of control) was 110%.
For `CC1CCN(S(=O)(=O)c2ccc(S(=O)(=O)NCc3cccnc3)cc2)CC1` the value was 94.4%; for `Cc1ccc(-c2nc3ccc(Cl)cn3c2Cc2ccccc2)cc1`, 111%; for `Cc1nn(CC(=O)Nc2ccc(F)cc2)c(=O)c2ccccc12`, 105%.
Then `Cc1cccc(C(=O)Nc2nnc(S(=O)(=O)N3CCCCCC3)s2)c1`, with 29.9% (active); and `Cc1cnc(C(=O)OCC(=O)NCCCc2ccccc2)cn1`, with 104%.
Take `N#CCCN(C(=O)Nc1ccc(Cl)c(Cl)c1)C1CCCCC1`: the binding (percent of control) was 105%.
Consider `COc1cc(/C=C2/C(=O)NN(c3cccc(Cl)c3)C2=O)cc(Br)c1O`, for which the binding (percent of control) was 233%.
For `CCN1CCN(CCNC(=O)c2ccc3c(c2)NC(=O)/C(=C\c2cccc(Cl)c2)S3)CC1` the value was 106%; for `Nc1ccc2nc3c(=O)[nH]c(=S)[nH]c3nc2c1`, 19% (active); for `COc1ccc(NC(=O)CSc2ncnc3[nH]ncc23)cc1`, 106%.
As for `O=C(COc1ccc(S(=O)(=O)N2CCCC2)cc1[N+](=O)[O-])N1CCCCC1`, the binding (percent of control) was 92.6%.
Then `Cc1csc(SCC(=O)Nc2ccc(C)c(S(=O)(=O)N(C)C)c2)n1`, with 100%; and `CCN1C(=O)[C@H]2[C@@H](c3ccc(C(F)(F)F)cc3)N[C@]3(CCCN(Cc4ccc(Br)cc4)C3=O)[C@H]2C1=O`, with 111%.
Then `Cc1ccc(S(=O)(=O)/N=C2\C=C(NS(=O)(=O)c3ccc(C)cc3)C(=O)c3ccccc32)cc1`, with 97.2%; and `CN(C)c1ccc(CSc2ccccc2)cc1`, with -6.16% (active).
For `CCCCN1C[C@H](c2ccc(Br)cc2)[C@@H](CC(=O)Nc2ccc(Br)cc2)C1=O` the value was 102%.
